BoNT F protease: BoNT/F light chain protease inhibitors, primary screen, biochemical, flow cytometry, MLPCN library; actives 0.22% (n = 360,000); inhibition, % at 10 µM; Multiplex microsphere protease cleavage assay; Botulinum neurotoxin type F light chain protease (Clostridium botulinum); in the data active = inhibition above about 35%, passing the limit was not always enough; inconclusive = no clear call, values can overlap the other calls; note: plate controls were buffer without enzyme for full effect and enzyme alone for no effect
Autofluor counter: compound fluorescence in toxin protease inhibitor counterscreen. fluorescence intensity (concentration not given with the values). compound autofluorescence counterscreen, microsphere flow cytometry; hits give high values. actives 3.1% (n = 360,000). AID 624483; in the data active = fluorescence intensity above about 16000; inconclusive = no clear call, values can overlap the other calls
BJeLR viability: MLPCN primary cell-based screen for lethality selective to Ras in HRASV12 cells; BJeLR (HRASV12) viability, CellTiter-Glo ATP luminescence, 48 h; inhibition, % (no concentration beside the values); actives 0.17% (n = 300,000); in the data active = inhibition above about 50%; inconclusive = no clear call, values can overlap the other calls
BoNT A protease: BoNT/A light chain protease inhibitors, primary screen, biochemical, flow cytometry, MLPCN library. Botulinum neurotoxin type A light chain protease (Clostridium botulinum A str. ATCC 3502). multiplex microsphere protease substrate cleavage. inhibition, % at 10 µM. actives 0.17% (n = 360,000). AID 588499, 2011; note: plate controls were buffer without enzyme for full effect and enzyme alone for no effect
Anthrax LF prot: Bacillus anthracis LF protease inhibitors, primary screen, biochemical, multiplex microsphere, MLPCN library | multiplex microsphere protease cleavage assay | inhibition, % at 10 µM | actives 0.12% (n = 360,000) | AID 588501, 2011; note: plate controls were buffer without enzyme for full effect and enzyme alone for no effect
Target sequence (P15917 whole entry, looked up): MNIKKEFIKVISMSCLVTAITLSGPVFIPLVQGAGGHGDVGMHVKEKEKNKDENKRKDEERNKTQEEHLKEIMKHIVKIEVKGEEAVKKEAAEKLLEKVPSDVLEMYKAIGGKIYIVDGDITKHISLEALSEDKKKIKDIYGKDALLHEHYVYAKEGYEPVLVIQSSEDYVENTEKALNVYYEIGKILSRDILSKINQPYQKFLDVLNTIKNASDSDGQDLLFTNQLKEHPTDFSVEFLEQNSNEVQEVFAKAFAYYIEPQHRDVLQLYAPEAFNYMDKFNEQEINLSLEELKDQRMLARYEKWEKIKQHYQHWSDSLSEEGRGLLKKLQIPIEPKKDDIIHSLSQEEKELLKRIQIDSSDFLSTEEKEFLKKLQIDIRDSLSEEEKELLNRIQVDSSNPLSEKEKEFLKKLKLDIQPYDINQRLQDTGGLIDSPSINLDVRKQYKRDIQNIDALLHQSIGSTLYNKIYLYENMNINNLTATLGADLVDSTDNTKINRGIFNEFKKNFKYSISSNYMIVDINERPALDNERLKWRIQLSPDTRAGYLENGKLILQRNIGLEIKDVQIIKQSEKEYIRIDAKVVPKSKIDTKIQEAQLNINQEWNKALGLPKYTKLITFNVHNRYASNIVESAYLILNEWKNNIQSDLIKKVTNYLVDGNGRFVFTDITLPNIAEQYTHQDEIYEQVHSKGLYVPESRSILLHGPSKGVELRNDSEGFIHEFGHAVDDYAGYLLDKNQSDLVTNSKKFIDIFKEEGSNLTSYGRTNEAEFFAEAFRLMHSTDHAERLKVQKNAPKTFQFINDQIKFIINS
* = called active by the depositor. The list is not random: actives were taken first. Their share in the collection is about 3.5%. Cut-off read from the data, not from the text of the source, unless noted: active = inhibition above about 30%; inconclusive = no clear call, values can overlap the other calls; inactive = below that.

COc1cc(NC(=O)N[C@@H](CCSC)C(=O)O)cc(OC)c1 was read as BoNT F protease -3, Autofluor counter 4524, BJeLR viability 0, BoNT A protease -1 and Anthrax LF prot -5.
For CC(C)N1CCC1(C)C(=O)Nc1cc(-c2ccccc2)nn1C (stereo unspecified) the results were BoNT F protease 2, Autofluor counter 3114, BoNT A protease 0 and Anthrax LF prot 1.
Screening O=C1CSC(c2ccccn2)N1c1ccccc1 (stereo unspecified) returned BoNT F protease 6, Autofluor counter 21482*, BJeLR viability 2, BoNT A protease 2 and Anthrax LF prot 0.
O=C(OCCN1C(=O)c2cccc3c(N4CCOCC4)ccc(c23)C1=O)c1ccccc1Cl was read as BoNT F protease 8, Autofluor counter 3728, BJeLR viability 44, BoNT A protease 37* and Anthrax LF prot 15.
O=C(NCn1cnccc1=O)c1ccccc1 was read as BoNT F protease 0, Autofluor counter 23239*, BJeLR viability 15, BoNT A protease 0 and Anthrax LF prot -4.
`COC(=O)[C@]12CCCCC=C1N(CCC1=CCCCC1)C(=O)[C@H](CC(=O)N1CCCCC1)C2` gave BoNT F protease -7, Autofluor counter 6322, BoNT A protease -1 and Anthrax LF prot 2.
Screening Cc1ccc(S(=O)(=O)N2CCCC2C(=O)O)s1 (stereo unspecified) returned BoNT F protease -4, Autofluor counter 24047*, BJeLR viability 1, BoNT A protease -2 and Anthrax LF prot 0.
For CCOc1ccc(CC(=O)N/N=C(\C)c2cccnc2)cc1 the results were BoNT F protease -7, Autofluor counter 4321, BJeLR viability 0, BoNT A protease 3 and Anthrax LF prot -3.
For O=C(NCCCN1CCOCC1)c1c(F)cccc1F the results were BoNT F protease -4, Autofluor counter 21499*, BJeLR viability 2, BoNT A protease inconclusive and Anthrax LF prot -1.
Screening COC(=O)c1ccccc1COc1cccn2c(N(C)C(=O)CCC3CCCC3)c(C)nc12 returned BoNT F protease -2, Autofluor counter 3528, BoNT A protease 0 and Anthrax LF prot 4.
`O=C(O)COc1ccc(NC(=O)c2ccc3c(c2)C(=O)N(C2CCCCC2)C3=O)cc1` gave BoNT F protease -2, Autofluor counter 5361, BJeLR viability 5, BoNT A protease 2 and Anthrax LF prot 0.
For O=C(c1ccc2ccccc2c1)N1CCCC1 the results were BoNT F protease 20, Autofluor counter 3408, BJeLR viability -7, BoNT A protease 1 and Anthrax LF prot -4.
For C[C@H]1CN([C@@H](C)CO)C(=O)CCCn2cc(nn2)CO[C@@H]1CN(C)C(=O)Nc1ccccc1C(F)(F)F the results were BoNT F protease 8, Autofluor counter 3301, BoNT A protease 0 and Anthrax LF prot -3.
CC1=C(C(=O)OC(C)C)C(c2cccc(F)c2)n2ncnc2N1 (stereo unspecified) was read as BoNT F protease -3, Autofluor counter 6449, BJeLR viability 4, BoNT A protease -1 and Anthrax LF prot 4.
For COc1ccc(CCNC(=O)CN(C2CCCCC2)S(C)(=O)=O)cc1OC the results were BoNT F protease -2, Autofluor counter 7890, BJeLR viability 12, BoNT A protease 1 and Anthrax LF prot 1.
For CCC(C)n1c(S(=O)(=O)O)nc2ccccc21 (stereo unspecified) the results were BoNT F protease 1, Autofluor counter 22449*, BJeLR viability 1, BoNT A protease -1 and Anthrax LF prot 1.
COC(=O)CNC(=O)c1c(-c2c(Cl)cccc2Cl)noc1C was read as BoNT F protease -1, Autofluor counter 23118*, BJeLR viability -2, BoNT A protease 2 and Anthrax LF prot 0.
For Cc1ccc(-c2csc(N/N=C/c3ccco3)n2)cc1 the results were BoNT F protease -6, Autofluor counter 23231*, BJeLR viability 3, BoNT A protease 0 and Anthrax LF prot -6.
For COC(=O)C1=CN(CC2CCCO2)C=C(C(=O)OC)C1c1ccsc1 (stereo unspecified) the results were BoNT F protease 2, Autofluor counter 22638*, BJeLR viability -9, BoNT A protease 1 and Anthrax LF prot 0.
